Assay outcomes deposited in PubChem by National Center for Advancing Translational Sciences (NCATS).
HCV inhibitor: qHTS Assay for Inhibitors of Hepatitis C Virus (HCV) | Potency, µM (doses to about 41.8 µM), without a hit: top-dose activity change, negative = inhibition, usual class: inhibitors | 3.4% of 340,000 active | Huh7.5.1 HCVcc-Cre infection, luciferase reporter, 44 h; note: potency is the fitted concentration of half-maximal effect
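Seed cells (1,000/well) for 4 h; treat with compound and infect with HCVcc-Cre, moi about 0.5. Incubate 44 h, then detect luciferase activity.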
Lassa entry inh: qHTS for Inhibitors of binding or entry into cells for Lassa Virus. Potency, µM (doses to about 37.9 µM), for inactives: at the top dose activity change, negative = inhibition, hits mostly inhibitors. Lassa virus pseudotype entry inhibition, cell reporter. 1.2% of 300,000 active; calls by dose curve; tested in HEK293 cells; note: potency is the fitted concentration of half-maximal effect; nearly all actives have a fitted effect of over 50% in size
HCMV inh: qHTS Assay for inhibitors of the human cytomegalovirus (HCMV) | HFF cells, HCMV-luciferase reporter, 72 h; active compounds read low | 4.5% of 410,000 active | activity change, negative = inhibition, % at 57.5 µM; in the data active = activity change below about -60%; inconclusive = no clear call, values can overlap the other calls; inactive = above about -39%
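Human foreskin fibroblasts infected with luciferase-reporter HCMV at MOI 1 PFU/cell, compounds at two doses. Luciferase measured 72 h post infection; normalized to buffer-only basal and Salinomycin (10uM) controls.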
FBPA Giardia inh: qHTS Assay for Inhibitors of Fructose-1,6-bisphosphate Aldolase from Giardia Lamblia; A8B2U2; purified Giardia FBPA; Potency, µM (doses to about 59.6 µM), without a hit: at the top dose activity, negative = inhibition, most hits filed as inhibitors; 0.71% of 290,000 active; AID 2451, 2010; note: potency is the fitted concentration of half-maximal effect; nearly all actives have a fitted effect of over 55% in size
Target sequence (A8B2U2 whole entry, looked up): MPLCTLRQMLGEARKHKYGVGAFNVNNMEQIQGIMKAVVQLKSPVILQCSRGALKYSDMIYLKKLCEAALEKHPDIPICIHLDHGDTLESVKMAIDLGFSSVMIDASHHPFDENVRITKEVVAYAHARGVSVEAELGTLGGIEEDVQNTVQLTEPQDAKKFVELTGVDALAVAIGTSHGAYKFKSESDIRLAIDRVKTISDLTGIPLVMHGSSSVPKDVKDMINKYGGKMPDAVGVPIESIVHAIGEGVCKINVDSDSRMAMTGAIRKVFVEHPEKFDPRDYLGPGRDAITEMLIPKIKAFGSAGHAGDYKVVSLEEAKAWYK
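Giardia FBPA (40 nM reagent) was preincubated 10 min at RT with compound (up to 57.5 uM final), then substrate plus GAPDH/TPI/NAD/arsenate coupling system with diaphorase/resazurin was added; resorufin fluorescence (525/598 nm) was read after 20 min.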
Marburg entry inh: qHTS for inhibitors of binding or entry into cells for Marburg Virus; Potency, µM (doses to about 37.8 µM), inactives show at the highest dose activity change, negative = inhibition, actives largely listed as inhibitors; 1.8% of 300,000 active; Marburg virus pseudotyped entry inhibition, cell reporter; calls by dose curve; tested in HEK293 cells; note: potency is the fitted concentration of half-maximal effect
FMDV inh: High Throughput Screening for Foot and Mouth Disease Virus Antivirals; AID 1159524, 2015; FMDV antiviral cell-based qHTS; Potency, µM (doses to about 57.9 µM), without a hit: top-dose activity change, negative = inhibition, most hits filed as inhibitors; 1.2% of 410,000 active; calls by dose curve; tested in HEK293T cells; note: read-out not given here; potency is the fitted concentration of half-maximal effect; nearly all actives have a fitted effect of over 45% in size
* hit, by the source's call; ? = inconclusive; . = not tested or not shown; + = active, no number; [ ] = remark or other dose. A selection: hits, their analogues and other compounds. The true share with any hit is near 8.3%. Unless noted, calls come from the whole dose curve; as a rule, active = well fitted curve in the direction sought with a large enough effect; inconclusive = small, poorly fitted or top-dose-only effect, or another doubt; inactive = no such curve, though single readings can be large; an effect the other way counts as inactive or inconclusive. % is set by controls: 0 for no effect and ±100 for the full control effect.

SMILES	HCV inhibitor	Lassa entry inh	HCMV inh	FBPA Giardia inh	Marburg entry inh	FMDV inh
O=S(=O)(Oc1ccccc1)c1ccc(Cl)c(Cl)c1	8%	0%[46.1 µM]	-5	.	1%[46.1 µM]	4%
COc1ccc(NC(=O)Cn2nc(C)c3c(C)n(-c4ccccc4)nc3c2=O)cc1OC	.	-5%[46.1 µM]	-7	.	.	-15%
CC(=O)c1cc(-c2ccccc2)n(CC(=O)NC2CCCCCC2)c1C	.	13%[46.1 µM]	+	.	.	9%
COc1ccc(NC(=O)COc2ccccc2Cl)cc1S(=O)(=O)N1CCCCC1	10µM*	?	?	.	?	-6%
CC(=O)N1c2ccc(S(=O)(=O)NCC3CCC(C(=O)Nc4ccc(C)cn4)CC3)cc2CC1C (centres undefined)	?	?	-62*	.	?	?
CSCC[C@H](NC(=O)[C@H](CCCN=C(N)N)NC(=O)[C@@H]1CCCN1C(=O)[C@H](Cc1ccccc1)NC(=O)[C@H](C)NC(=O)[C@H](CC(C)C)NC(=O)[C@H](Cc1ccc(O)cc1)NC(=O)[C@H](CC(N)=O)NC(=O)[C@@H](N)CCSC)C(N)=O	.	.	.	5%	.	.
CN(C(=O)c1ccccc1F)C(c1ccccc1)c1ccccc1	2%	11µM*	15	-5%	?	-8%
Cc1cccn2c(=O)c3cc(C(=O)NCc4ccco4)c(=N)n(C4CCCC4)c3nc12	6.3µM*	-7%	-18	.	?	-14%
COc1ccccc1CN(C)C(=O)c1cccc(S(=O)(=O)N2CCN(Cc3ccccc3)CC2)c1	-26%	3%[46.1 µM]	-22	.	?	-3%
Nc1ccc(Nc2nc3ccccc3[nH]2)cc1	11%	?	12	-25%	?	-14%
COc1cc(/C=N/NC(=O)c2ccccc2Cl)ccc1Oc1ccc([N+](=O)[O-])cn1	11µM*	.	?	-6%	.	-22%
COc1cc2nc(NC(=O)c3ccc(S(=O)(=O)N4CCc5ccccc54)cc3)sc2cc1OC	.	-24%[46.1 µM]	-72*	.	.	?
O=C(Nc1nc(-c2ccccn2)cs1)c1ccc(Br)s1	2.2µM*	?	-99*	?	?	0%
COC(=O)c1sc2cccc(F)c2c1S(=O)(=O)Nc1ccc(N(C)C)cc1	.	29%[46.1 µM]	14	.	.	16%
O=C1C2=C(C(=O)c3ccccc31)C1O[C@](c3ccsc3)(Cc3ccccc31)O2	.	.	.	-13%[12.9 µM]	.	.
Cc1ccnc2c1ccc1c(C)ccnc12	5.6µM*	.	.	.	.	-3%
CCn1c(C)cc(/C=C2/NC(=O)N(c3ccccc3)C2=O)c1C	-17%	?	-13	-3%	-25%	45%
CC(C)(C)C(=O)N1CCN(c2nc3ccc(Cl)cc3s2)CC1	-6%	7%[46.1 µM]	.	13%	3%[46.1 µM]	-26%
Cc1cc(-c2csc(NC(=O)c3ccc(S(=O)(=O)N(C)C)cc3)n2)c(C)n1-c1ccccc1	?	?	-25	-6%	1.3µM*	32µM*
COc1ccc(CNC(=O)c2nc(SC(C)C)ncc2Cl)cc1	.	-22%[46.1 µM]	18	.	8%[46.1 µM]	-9%
CC(=O)Nc1ccc(Nc2nc(-c3ccccc3)nc3ccccc23)cc1	10µM*	?	-94*	0%	?	?
CCCC(=O)N1CCN(c2nc3ccc(Br)cc3s2)CC1	10µM*	.	-68*	.	.	3%
COc1ccccc1NC(=O)C(=O)Nc1ccccn1	-19%	?	107	3%	?	.
COc1ccc(C(=O)N2CCC3(CCCN(C)C3)CC2)cc1	.	.	.	7%	.	-2%
CN1CCC(N(C)c2nc(-c3ccc([N+](=O)[O-])cc3)nc3ccccc23)CC1	4.5µM*	?	29	-5%	11µM*	0%
SMILES	HCV inhibitor	Lassa entry inh	HCMV inh	FBPA Giardia inh	Marburg entry inh	FMDV inh
O=c1cc(N2CCCCC2)c(-c2ccccc2)nn1Cc1ccc(Cl)cc1Cl	-19%	?	-24	-2%	?	?
Cc1ccccc1OCC(=O)Nc1nnc(-c2ccncc2)s1	11%	-1%[46.1 µM]	-93*	0%	22%[46.1 µM]	-24%
CC(=O)c1c(C)[nH]c(C(=O)CSc2nnc(-c3ccco3)o2)c1C	?	?	-5	-18%	11µM*	?
COc1ccc(CCNC(=O)Cc2c(C)c3c(cc(C)c4c(C)coc43)oc2=O)cc1	.	19%[46.1 µM]	-8	.	-1%[46.1 µM]	-6%
CC1(OC(=O)c2cnc3ccccc3n2)C(=O)C=C2C=C(c3ccsc3)OC=C2C1=O (centres undefined)	.	.	.	2%	.	.
Cc1cc2n(n1)CCCN2C(=O)Nc1ccc(Cl)cc1	.	16%[46.1 µM]	19	.	.	17%
COc1ccc2cc(CN(Cc3ccco3)C(c3nnnn3C3CCCCC3)C(C)C)c(=O)[nH]c2c1 (centres undefined)	?	8%	-24	-1%	0%	16µM*
COc1ccccc1NC(=O)Nc1nc(CC(=O)N2CCN(c3ccc(F)cc3)CC2)cs1	11µM*	?	-23	.	11µM*	?
CC(=NNC(=S)N1CCCCC1)c1cccc(C)n1	-70%	?	-23	.	?	14%
Clc1ccc(-c2cn(-c3ccccc3)c3[n+]2CCS3)cc1	-23%	?	-72*	2%	?	-16%
CC(=O)c1c(C(C)=O)c(C)n(-c2nc(-c3ccc(Br)cc3)c(C)s2)c1C	?	16µM*	?	-4%	?	?
CCNc1ncc2nc(-c3ccc(OC)cc3)c(=O)n(CCC#N)c2n1	.	.	.	-4%	.	-6%
COc1ccc([C@]23Cc4ccccc4[C@H](O2)C2=C(CC(C)(C)CC2=O)O3)cc1	.	.	.	.	6%[14.2 µM]	.
CCOC(=O)[C@]12Cc3cc(Cl)ccc3[C@H]1N(C1CCCCC1)C(=O)c1ccccc12	.	.	.	.	.	4.5µM*
CCC1CCCCN1S(=O)(=O)c1ccc(C(=O)Nc2nnc(C3=COCCO3)o2)cc1 (centres undefined)	.	?	-14	.	?	-9%
CN(C)CCNC(=O)c1cccc2ccc(-c3ccc(-c4ccccc4)cc3)nc12	?	?	8	.	?	0%
Cc1ccc(NC(=O)c2ccc(NCCCN3CCOCC3)c([N+](=O)[O-])c2)cc1Cl	11µM*	?	?	5%	?	32µM*
CCOCC	.	.	.	2%	.	.
COc1cc(NC(=O)c2cc3c(=O)oc4ccc(C)cc4c3s2)cc(OC)c1OC	.	8%[46.1 µM]	-7	.	29%[46.1 µM]	-12%
Cc1cc(OCCn2cc(/C(N)=N/O)c3ccccc32)ccc1Cl	7.1µM*	24%	3	-2%	?	.
Cc1cc(O)c(CN2CCN(c3ccccc3)CC2)c2oc(=O)cc(C)c12	.	14%[46.1 µM]	-1	.	14%[46.1 µM]	-11%
